According to PubChem BioAssay AID1851 (National Center for Advancing Translational Sciences (NCATS), 2009):
Out of some 16,000 compounds screened, about 4,000 (25%) were called active. Another 26% or so got no clear call; they are omitted. Only a sample is shown. Unmarked numbers belong to inactive results. The call rests on the fitted dose curve; in most records, active means well fitted curve in the direction sought with a large enough effect; inconclusive means small, poorly fitted or top-dose-only effect, or effect the other way; inactive means no such curve, though single readings can be large or run the other way.

Molecular target: Cytochrome P450 2C9 (Homo sapiens) (UniProt P11712)
Experiment: Cytochrome panel assay with activity outcomes
Details: recombinant CYP, pro-luciferin dealkylation, luminescence, p450-cyp2c9; series mostly up to 57.1 µM
On the % scale 0 is the no-effect control and ±100 the full control effect.

Sequence of Cytochrome P450 2C9 (Homo sapiens) (P11712 whole entry, looked up): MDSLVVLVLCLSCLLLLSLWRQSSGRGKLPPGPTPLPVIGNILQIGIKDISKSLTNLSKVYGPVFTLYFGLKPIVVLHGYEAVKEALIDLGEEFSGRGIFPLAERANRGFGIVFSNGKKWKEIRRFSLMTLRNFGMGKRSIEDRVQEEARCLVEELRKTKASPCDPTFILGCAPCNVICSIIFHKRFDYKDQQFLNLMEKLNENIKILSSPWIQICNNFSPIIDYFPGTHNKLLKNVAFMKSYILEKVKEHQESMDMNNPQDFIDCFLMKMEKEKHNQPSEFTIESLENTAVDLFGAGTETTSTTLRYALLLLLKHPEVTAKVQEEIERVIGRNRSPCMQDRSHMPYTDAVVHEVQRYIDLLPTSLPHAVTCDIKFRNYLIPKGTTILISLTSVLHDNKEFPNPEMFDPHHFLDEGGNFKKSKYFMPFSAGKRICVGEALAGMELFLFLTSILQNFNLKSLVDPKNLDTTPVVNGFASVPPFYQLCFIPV

Row | Compound | activity, negative = inhibition | AC50
1 | CN1CCN(c2ncnc3ccc(-c4ccccc4Cl)cc23)CC1 | -20.9% [at 2.29 µM] | –
2 | CCOc1c(Cl)cc(C(=O)Nc2ccccc2-c2ccccc2)cc1Cl | – | 2.82 µM (active)
3 | O=C1[C@H]2[C@H]3[C@H](O)[C@H](O)C/C(=N/OC[C@@H](O)COCc4ccco4)[C@H]3CC[C@@H]2C(=O)N1Cc1ccc2c(c1)OCO2 | 12.6% [at 11.4 µM] | –
4 | CC(C)n1nnnc1-c1cc(Cl)cc(Cl)c1 | – | inactive
5 | COc1ccc(-n2c(=O)c(-c3cccs3)nc3cnc(N4CCNCC4)nc32)cc1 | – | inactive
6 | COc1ccc(CNc2ncnc3ccc(-c4c(C)noc4C)cc23)c(OC)c1 | -23.3% [at 2.29 µM] | –
7 | COc1ccc(N=C2S/C(=C\c3ccc(C)s3)C(=O)N2CC(C)C)cc1 | – | 7.08 µM (active)
8 | c1ccc2c(CC3NCCN3)cccc2c1 | -9.35% [at 11.4 µM] | –
9 | Cn1cccc1C(=O)N1CCC2(CCCN(Cc3ccccc3)C2)CC1 | – | inactive
10 | Cc1ccc(CSc2nc3c(c(SCC(=O)O)n2)CCCC3)cc1 | – | 5.62 µM (active)
11 | O=c1c2ccc([N+](=O)[O-])c3cccc(c32)c2nc3ccccc3n12 | – | inactive
12 | CCOC(=O)c1c(NC(=O)/C=C/c2ccc3c(c2)OCO3)sc(C)c1C | – | inactive
13 | COc1ccc2c(c1)N(C[C@@H](C)CN(C)C)c1ccccc1S2 | 0.217% [at 25.6 µM] | –
14 | CCN1C(=O)[C@H]2[C@H]3[C@H](O)[C@H](O)C/C(=N/OC[C@@H](C)[C@H](OCc4ccccc4)C(C)C)[C@@H]3CC[C@@H]2C1=O | 19.1% [at 11.4 µM] | –
15 | CCN1CCN(c2nc(C)c3c(n2)CCCC3=O)CC1 | – | inactive
16 | COCCn1c(=O)c(-c2cc(F)cc(F)c2)nc2cnc(Oc3cccc(Cl)c3)nc21 | – | 3.98 µM (active)
17 | O=C(Nn1cnc2ccccc2c1=O)c1ccc(F)cc1Cl | – | inactive
18 | CCOC(=O)CNC(=O)c1cccnc1 | – | inactive
19 | COc1c(O)ccc2c1CN1CCc3cc4c(cc3[C@@H]1C2)OCO4 | 1.47% [at 11.4 µM] | –
20 | COc1ccccc1-c1nc(N(C)Cc2ccco2)c2ccccc2n1 | -7.62% [at 2.29 µM] | –

Row | Compound | activity, negative = inhibition | AC50
21 | CCCN(CC1CC1)c1nc(C)nc(Nc2c(Cl)cc(Cl)cc2Cl)c1Cl | – | inactive
22 | CCCC(=O)Nc1c2c(nn1-c1ccc(C)cc1C)CSC2 | – | 14.1 µM (active)
23 | CC[N+](CC)(CC)CCOc1ccc(/C=C\c2ccccc2)cc1 | – | inactive
24 | COc1ccc(COC(=O)N/N=C2/C[C@@H](O)[C@@H](O)[C@@H]3[C@H]4C(=O)N(c5ccc(F)cc5F)C(=O)[C@@H]4CC[C@H]23)cc1 | -4.97% [at 11.4 µM] | –
25 | CNC(=O)[C@@H]1O[C@@H](n2cnc3c(NCc4cccc(I)c4)ncnc32)[C@H](O)[C@@H]1O | – | inactive
26 | NCCNC(=O)c1ccc(Cl)cc1 | – | inactive
27 | COc1ncc2nc(-c3cccs3)c(=O)n(CCC#N)c2n1 | – | inactive
28 | NC[C@H](O)C1CCCCCCC1 | – | inactive
29 | S=C1N[C@H](c2ccccc2)N[C@H](c2ccccc2)S1 | – | 2 µM (active)
30 | CCCS(=O)(=O)N1CCCC(C(=O)NCCCOCC)C1 (centres undefined) | – | inactive
31 | c1cn(-c2ncnc3ccc(-c4ccoc4)cc23)cn1 | -25.3% [at 2.29 µM] | –
32 | COc1cccc(-c2cc3nc(-c4ccccc4)cc(N4CCC5(CC4)OCCO5)n3n2)c1 | – | 2.82 µM (active)
33 | CCc1nc2cc(CC(=O)O)ccc2o1 | – | inactive
34 | CCNc1ncc2nc(CCc3ccccc3)c(=O)n(-c3ccccc3)c2n1 | – | 12.6 µM (active)
35 | O=C(NCc1cccnc1)c1sc2cc(Cl)ccc2c1Cl | – | 10 µM (active)
36 | CCCNC(=O)OC[C@@H]1O[C@H](CCO/N=C(\C)CCN2CCc3nc(-c4ccccc4)c(-c4ccccc4)cc3C2)C=C[C@@H]1Oc1ccc(OC)cc1 | – | 2 µM (active)
37 | C[C@H]1[C@H](C)OC(=O)C[C@H](O)C[C@H](O)C[C@H](O)CC[C@H](O)[C@H](O)CC(=O)C[C@H](O)[C@H](C(=O)O)[C@H](O)C[C@H](O[C@@H]2O[C@@H](C)[C@H](O)[C@@H](N)[C@@H]2O)C=CC=CC=CC=CCCC=CC=C[C@@](C)(O)[C@H]1O | 14.1% [at 11.4 µM] | –
38 | O=C(N/N=C/c1cccc(OC2CSC2)c1)c1ccccc1O | – | inactive
39 | Cn1c(-c2sc(=S)n(-c3ccccc3)c2N)nc2ccccc21 | – | 2.51 µM (active)
40 | CCOC(=O)Cn1nnc2c(sc3nc4c(c(-c5ccc(Cl)cc5)c32)CCC4)c1=O | – | 12.6 µM (active)

Row | Compound | activity, negative = inhibition | AC50
41 | Fc1ccc(Nc2ncnc3ccc(-c4ccoc4)cc23)cc1 | -12.3% [at 2.29 µM] | –
42 | COC(=O)c1ccc(C(NC(=O)c2ccco2)[C@]2(C)C[C@H]2C2CCCCC2)cc1 (some centres undefined) | – | 10 µM (active)
43 | COC(=O)c1ccc(C23CC2(C(NP(=O)(c2ccccc2)c2ccccc2)c2ccccc2)C3)cc1 (centres undefined) | – | 10 µM (active)
44 | CC1CN(C2CCN(C(=O)c3cccc(Cl)c3)CC2)CC(C)O1 (centres undefined) | – | inactive
45 | Cn1ncc(C#N)c1/N=C/N1CCCCCC1 | – | inactive
46 | CCc1c(O)c2c(c(O)c1C(C)=O)C(=O)c1c(cc(O)c(C(=O)O)c1C(=O)O)C2=O | -13.4% [at 11.4 µM] | –
47 | CS(=O)(=O)Nc1cccc(-c2nc(NCCN3CCOCC3)c3ccccc3n2)c1 | 3.9% [at 2.29 µM] | –
48 | COCCNC(=O)CCn1c(=O)oc2ccccc21 | – | inactive
49 | COCCn1c(=O)c(-c2cn(C)c3ccccc23)nc2cnc(Oc3ccc(OC)cc3)nc21 | – | inactive
50 | O=C(CSc1nc2ccccc2o1)Nc1ccccc1N1CCCCCC1 | – | 12.6 µM (active)
51 | CC(C)CN1CC[C@@]2(CCCN(S(=O)(=O)c3ccccc3)C2)C1 | – | inactive
52 | O=C(O)/C=C\C(=O)Nc1ncn[nH]1 | -8.21% [at 11.4 µM] | –
53 | CCCN(C(=S)Nc1ccccc1)C1CCS(=O)(=O)C1 (centres undefined) | – | inactive
54 | Cc1ccccc1-c1cncnc1N1CCN(C)CC1 | 18.6% [at 2.29 µM] | –
55 | COc1ccc(-c2cc(C(F)(F)F)nc(NC3CCCC3)n2)cc1OC | – | 7.94 µM (active)
56 | O=C(c1cccc(F)c1)N1CCC2(CCCN(C(c3ccccc3)c3ccccc3)C2)CC1 | – | 3.16 µM (active)
57 | Cc1nc2c(C(=O)NCc3ccc4c(c3)OCO4)c[nH]n2c(=O)c1Cc1ccccc1F | – | 0.501 µM (active)
58 | CC1(C)SC(=S)N(Cc2ccc3c(c2)OCO3)C1N(O)C(=O)NC1CCCCC1 (centres undefined) | – | 3.55 µM (active)
59 | CN=C(N)/N=C(\N)Nc1cc2ccccc2c2ccccc12 | -14.6% [at 11.4 µM] | –
